Compound activity (PubChem BioAssay)
A selection: hits, their analogues and other compounds. The true share with any hit is near 12%.
HP1b chromo inh: blocks HP1-beta chromodomain binding to methylated histone tails. P83916. AlphaScreen HP1-beta / biotin-H3K9me3 peptide binding. Potency, µM (top dose mostly 114 µM), for the others: top-dose activity change, negative = inhibition, hits mostly inhibitors. hit rate 0.56% among 390,000; further: nearly all actives have a fitted effect of over 70% in size
Target sequence (P83916 whole entry, looked up): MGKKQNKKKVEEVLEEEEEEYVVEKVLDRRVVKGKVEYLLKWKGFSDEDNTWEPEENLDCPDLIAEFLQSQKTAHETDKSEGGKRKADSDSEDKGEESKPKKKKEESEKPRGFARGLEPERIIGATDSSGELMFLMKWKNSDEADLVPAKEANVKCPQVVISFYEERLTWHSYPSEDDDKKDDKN
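Compound inhibition of the preformed complex between 50 nM HP1-beta and 50 nM biotinylated H3K9me3 peptide was read by AlphaScreen. Buffer was PBS pH 7.4 with 0.01% Tween-20. Incubations ran 30 min at room temperature, with 10 ug/mL donor/acceptor beads.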
BAZ2B block: blocks human BAZ2B | AID 504333 | Potency, µM (highest dose often 114 µM), without a hit: top-dose activity change, negative = inhibition, hits mostly inhibitors | AlphaScreen BAZ2B-H3K14Ac peptide displacement | hit rate 4.4% among 360,000 | Q9UIF8; further: on the % scale 0 is the no-effect control and ±100 the full control effect; nearly all actives have a fitted effect of over 60% in size
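Complex of BAZ2B and biotin-H3K14Ac (50 nM apiece) forms over 30 min at RT, then faces library compounds up to 110 uM for another 30 min; AlphaScreen beads added, 20 min dark incubation, luminescence read.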
G9a inh: inhibitors of human histone lysine methyltransferase G9a | Q96KQ7 | G9a H3K9 monomethylation, AlphaScreen, 2 h | Potency, µM (top dose mostly 102 µM), without a hit: at the highest dose activity, negative = inhibition, hits mostly inhibitors | hit rate 8.8% among 350,000 | AID 504332; further: on the % scale 0 is the no-effect control and ±100 the full control effect; nearly all actives have a fitted effect of over 75% in size
Target sequence (Q96KQ7 913-1193 limits assumed): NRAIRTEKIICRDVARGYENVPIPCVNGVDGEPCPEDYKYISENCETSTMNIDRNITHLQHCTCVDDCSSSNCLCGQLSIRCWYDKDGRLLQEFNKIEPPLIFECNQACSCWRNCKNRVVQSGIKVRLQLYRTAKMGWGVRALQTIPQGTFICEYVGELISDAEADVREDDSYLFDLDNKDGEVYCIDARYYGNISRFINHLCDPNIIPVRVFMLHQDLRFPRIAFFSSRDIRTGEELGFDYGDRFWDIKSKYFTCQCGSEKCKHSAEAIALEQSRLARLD
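Signal arises when biotinylated H3K9 peptide, once monomethylated, bridges streptavidin donor and antibody-captured acceptor beads. Enzyme at 20 nM was preincubated 15 min with test compounds; peptide 500 nM and SAM 20 uM then reacted for 2 h.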
Sfp PPTase inh: inhibitors of Bacillus subtilis Sfp phosphopantetheinyl transferase; Potency, µM, inactives show largest response in the series, negative = inhibition, most hits filed as inhibitors; hit rate 3.5% among 310,000; Q9F4F7; Biochemical Sfp PPTase activity, qHTS; AID 1490;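 further: the enzyme is Sfp with the accession as filed and its product quenches rhodamine fluorescence; 0% = enzyme reaction without inhibitor and -100% = no enzyme wells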
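After 15 min at room temperature with compound, 15 nM Sfp received 5 uM rhodamine-CoA plus 12.5 uM BHQ-2-ybbR (50 mM Hepes pH 7.6, 10 mM MgCl2). Rate came from the fluorescence difference over 30 min, ex 525/em 598 nm.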
L3MBTL1 block: inhibitors of human L3MBTL1 | Q9Y468 | AlphaScreen L3MBTL1–H3K9me1 peptide binding | Potency, µM (highest dose often 57.1 µM), for inactives: at the top dose activity, negative = inhibition, actives largely listed as inhibitors | hit rate 0.66% among 230,000 | AID 485360; further: on the % scale 0 is the no-effect control and ±100 the full control effect; nearly all actives have a fitted effect of over 60% in size
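L3MBTL1 (50 nM) pre-complexed 30 min with biotinylated H3(1-15)K9me1 peptide (75 nM), then compounds added for 30 min at room temperature; AlphaScreen streptavidin donor/nickel chelate acceptor beads (10 ug/mL final) read after 30 min dark incubation.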
JMJD2A Tudor inh: inhibitors of human JMJD2A Tudor domain; O75164; hit rate 4.4% among 390,000; Potency, µM (highest dose often 114 µM), for the others: at the highest dose activity change, negative = inhibition, most hits filed as inhibitors; AlphaScreen JMJD2A-Tudor / H3K4me3 peptide binding; further: on the % scale 0 is the no-effect control and ±100 the full control effect; nearly all actives have a fitted effect of over 50% in size
Active calls of the source: *; ? = inconclusive; . = no result given; ! = not confirmed by another sample; [ ] = another dose, or the depositor's remark. The call rests on the fitted dose curve; in most records, active means well fitted curve in the direction sought with a large enough effect; inconclusive means small, poorly fitted or top-dose-only effect, or another doubt; inactive means no such curve, though single readings can be large; an effect the other way counts as inactive or inconclusive. Potency means the concentration at half of the fitted maximal effect.

SMILES | HP1b chromo inh | BAZ2B block | G9a inh | Sfp PPTase inh | L3MBTL1 block | JMJD2A Tudor inh
O=C(Nc1ccc2nc(-c3ccc4nc[nH]c4c3)[nH]c2c1)c1cccs1 | ? | -28% | 22µM* | -2% | 10% | -35%[57.1 µM]
COc1ccc(-c2csc(Nc3cccnc3)n2)cc1OC | 60% | -6% | 50µM* | 3% | -2% | -16%[57.1 µM]
Cc1ccc2oc(=O)c3cc(C(=O)N(Cc4ccccc4)C(C)C)sc3c2c1 | 64% | 2% | 4%[59 µM] | . | . | 6%
COc1cccc(CNS(=O)(=O)c2c(C(=O)N3CCCCCC3)c(C)n(C)c2C)c1 | -6% | -19%[57.1 µM] | 12% | 21% | . | 22µM*
CC(O)CNc1ncnc2cc(-c3ccc(F)cc3)sc12 (stereo not drawn) | 12% | 4% | -9% | 9% | . | ?
N#CC1=C(N)SC2(CCCCC2)SC1c1ccccc1 (stereo not drawn) | -12% | -34% | 7.9µM* | 10µM* | -5% | ?
O=C(Nc1ccc2nc(-c3ccco3)[nH]c2c1)c1cccs1 | 17% | ? | 14µM* | -12% | -11% | -16%
CC(=O)N1CCN(S(=O)(=O)c2cccc(C(=O)NC3CC3)c2)CC1 | 24% | -15% | -44%[12.7 µM] | . | -4% | -12%
Cc1ccc(NC(=O)Cn2c(=O)n(-c3ccccc3)c(=O)c3ccc(C(=O)NCc4ccc5c(c4)OCO5)cc32)cc1 | 30% | . | 2%[59 µM] | . | . | -1%
COC(=O)c1c(NC(=O)CCCOc2cccc(C)c2)sc2c1C(C(=O)OC)CC2 (stereo not drawn) | ? | 35µM* | 1.1µM* | . | . | ?
CCOC(=O)CSc1nc2cc(OC)c(OC)cc2c2nc(-c3ccccc3)nn12 | 14% | . | 4%[59 µM] | . | . | -12%
Cc1ccc2nc(SCC(=O)c3cc(C)n(C)c3C)[nH]c2c1 | -15% | -37% | -19% | -15% | . | -20%
O=C(NCCc1csc(-c2ccc(F)cc2)n1)c1c(F)cccc1Cl | 6%[57 µM] | 3% | 2%[59 µM] | . | . | -3%
Cc1ccc(NC(=S)Nc2ccccn2)cc1C | 46% | -14% | . | -4% | -8% | 4%
CCN1CCN(CCNC(=O)c2ccc3c(c2)N(Cc2ccc(F)cc2)C(=O)/C(=C/c2ccccc2)S3)CC1 | ? | 40µM* | ? | 50µM* | . | ?
CN1CCN(CC#CCC(O)(c2ccccc2)c2ccccc2)CC1 | 15% | -22% | 71µM* | 6% | -5% | -11%
CCC(CO)Oc1cc(NCc2ccc(OC)cc2)c2ncn(C(C)C)c2c1 (stereo not drawn) | -7% | ? | -4%[0.501 µM] | . | -7% | -36%
Cc1cc(C)n(Cc2ccc(C(=O)N/N=C/c3ccc(-c4ccc([N+](=O)[O-])cc4)o3)o2)n1 | ? | 20µM* | -24% | ? | . | 50µM*
CCC(/C=C1\Sc2ccc(OC)cc2N1CC)=C\c1sc2ccc(OC)cc2[n+]1CCCS(=O)(=O)[O-] | -21% | 22µM* | 20µM* | 50µM* | . | ?
COc1cccc2cc(-c3ccnc(=S)[nH]3)oc12 | . | 3% | 0% | 5% | 17% | .
Cc1ccccc1N(CC(=O)N/N=C/c1cc(Br)c(C)o1)S(C)(=O)=O | -9% | ? | ? | 6% | -5% | -24%
CCCC[n+]1ccn(C2=C([O-])c3ccccc3C(=O)/C2=N\S(=O)(=O)c2ccc(Br)cc2)c1 | 18% | 89µM* | 45µM* | -12% | -7% | -12%
O=C(Nc1ccc(Cn2ccnc2)cc1)c1cccc(C(F)(F)F)c1 | 34% | ? | . | 5% | -3% | -11%
O=C(O)c1cccc(S(=O)(=O)Nc2ccccc2-c2ccccc2)c1 | 42% | -21% | ? | 18% | -3% | -2%
Nc1ccc(S(=O)(=O)c2ccccc2)nc1 | 18% | 0% | 22%[2.33 µM] | ? | . | 6%
SMILES | HP1b chromo inh | BAZ2B block | G9a inh | Sfp PPTase inh | L3MBTL1 block | JMJD2A Tudor inh
Oc1ccc(/C=N/N2CCN(C3c4ccccc4-c4ccccc43)CC2)c(O)c1 | ? | ? | 40µM* | 24% | ? | 40µM*
OCCN1CCN(C(=S)c2ccc(Br)cc2)CC1 | 0% | -2% | 22µM* | 32µM* | 0% | -10%
Cc1ccc(S(=O)(=O)Nc2csc(C)c2C(=O)O)cc1 | 19% | 45µM* | 40µM* | -4% | 7.9µM* | -15%
CC(NC(=O)CN(C)CC(=O)Nc1ccccc1Br)c1ccccc1 (stereo not drawn) | -6% | 32µM* | -121%[12.7 µM] | . | 2% | 28µM*
CC(C)(C)c1ccc(C(=O)N/N=C/c2ccccn2)cc1 | 38% | 13% | 34% | -14% | . | -21%
CCOc1ccc(-n2nc(CO)c(C(=O)NCc3ccccn3)n2)cc1 | 57% | -17% | 2%[59 µM] | . | . | -1%
Cc1cccc(CN(CC(=O)N/N=C/c2ccco2)S(=O)(=O)c2ccc(Cl)cc2)c1 | ? | 50µM* | ? | 4% | . | 79µM*
CC1CCCCN1C(=O)CNCC1CCCO1 (stereo not drawn) | ? | -15% | 2% | 16% | -4% | 0.89µM*
